High-throughput results as filed in PubChem BioAssay.
An excerpt weighted towards active compounds, which were near 4.7% of everything screened.
tim23-1 inh = inhibits growth of tim23-1 mutant yeast; actives 1.3% (n = 330,000); S. cerevisiae tim23-1 growth, BacTiter-Glo luminescence, 24 h; AID 463212; inhibition, % at 20 µM;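 active = growth inhibition of the mutant yeast at or above 50%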;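 note: temperature-sensitive mutant grown at 25 °C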
Calb FLC = C. albicans growth modulation with fluconazole | actives 0.57% (n = 300,000) | growth inhibition, % (test concentration not listed) | AID 1979 | C. albicans CaCi-2 (fluconazole-resistant clinical isolate) + fluconazole, Alamar Blue growth, 48 h;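 active = growth inhibition above about 58% in most replicates, limit read from the data, passing the limit was not always enough; inconclusive = exactly half the replicates above a set limit; inactive = most replicates below a set limit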;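 note: all wells also contain fluconazole at 8 µg/ml as a sub-toxic cotreatment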
SKKanGAS inh = blocks kanamycin growth of S. pyogenes SKKanGAS strain. BacTiter-Glo, 6 h. inhibition, % at 7.5 µM. actives 1.3% (n = 300,000). AID 1662;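 active = mean replicate score, as percent of positive control median, at least 50; inconclusive = mean below 50 but one replicate at or above 50; inactive = mean and every replicate below 50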;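 note: strain carries kanamycin resistance gene driven by streptokinase promoter and grows in 40 µg/ml kanamycin; loss of luminescence reflects streptokinase promoter inhibition or plain growth inhibition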
PfHsp90 set2 = reduces growth (ATP signal) of yeast expressing P. falciparum Hsp90 | S. cerevisiae expressing PfHsp90, BacTiter-Glo ATP, 48 h; yeast lacking PDR1 and PDR3 efflux regulators | inhibition, % at 9.4 µM | actives 0.32% (n = 310,000) | AID 504621;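 active = every replicate shows inhibition above about 80%, whatever the replicate mean, limit read from the data; inconclusive = mean inhibition reaches the set limit but some replicate falls short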
tim10-1 inh = tim10-1 yeast growth inhibition. S. cerevisiae tim10-1 ts strain growth, BacTiter-Glo, 24 h. inhibition, % at 20 µM. actives 2.2% (n = 330,000);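 active = inhibition of at least 40%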;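 note: mutant grown at 25 °C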
TIM10 inh = inhibits growth of TIM10 yeast strain; AID 463195; actives 1.4% (n = 330,000); S. cerevisiae TIM10 strain growth, BacTiter-Glo luminescence, 24 h; inhibition, % at 10 µM;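 active = inhibition of 40% or more at the single tested concentration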;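 note: wild-type TIM10 isogenic control strain grown at permissive 25 °C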
tim10-1 conf = confirmation of tim10-1 mutant yeast growth inhibitors; actives 56% (n = 7,400); shares compounds with tim10-1 inh; inhibition, % at 20 µM; S. cerevisiae tim10-1 ts strain growth, BacTiter-Glo, 24 h;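 active = inhibition of yeast growth at or above a set limit in either of two repeat tests at 20 µM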;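 note: tim10-1 mutant grown at permissive 25 °C to find synthetic lethal compounds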
tim10 confirm = confirmation of TIM10 yeast growth inhibitors; shares compounds with TIM10 inh; S. cerevisiae tim10 strain growth, BacTiter-Glo luminescence, 24 h; inhibition, % at 10 µM; actives 63% (n = 4,600); AID 463215;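 active = inhibition of yeast growth at or above a set limit in either of two replicates at 10 µM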; note: this counterscreen used the strain with wild-type TIM10
Of the large screens only hits and unclear results are named; the others gave an inactive call (follow-up assays come after a bar, where shown).

COc1ccc(/C=C2\CCc3ccccc3C2=O)cc1Cn1nc(C)cc1C	tim10-1 inh 45, TIM10 inh 49 | tim10-1 conf 37 | tim10 confirm 40
CCOC(=O)N/N=C\c1ccc(-c2cc(Cl)ccc2Cl)o1	tim10-1 inh 44, TIM10 inh 41 | tim10-1 conf 34 | tim10 confirm 35
COc1ccccc1OCC(=O)N/N=C/C=C/c1ccc([N+](=O)[O-])o1	Calb FLC 94, tim10-1 inh 67, TIM10 inh 48 | tim10-1 conf 84 | tim10 confirm 51
CC(C)(C)OC(=O)C[C@@H]1C/C=C\C[C@H](CC(=O)NCCO)C(=O)N2CCC[C@@H]2COC1=O	none (no result: Calb FLC, SKKanGAS inh)
CCOC(=O)c1sc(NC(=S)NC(=O)CC(C)C)cc1C	tim10-1 inh 53, TIM10 inh 58 | tim10-1 conf 42 | tim10 confirm 51
Cc1cc(C)c2nc3nc(C)c(C)cc3c(N)c2c1	tim10-1 inh 62, TIM10 inh 81 | tim10-1 conf 71 | tim10 confirm 81
N#CC1(C#N)CC(C=O)=C(N)C1(C#N)CC(=O)C12CC3CC(CC(C3)C1)C2 (stereo not given)	tim10-1 inh 40, TIM10 inh 48 | tim10-1 conf 48 | tim10 confirm 40
CCCNC(=S)Nc1ccc(Oc2ccccc2)cc1	tim10-1 inh 42, TIM10 inh 42 | tim10-1 conf inactive | tim10 confirm inactive
CCOC(=O)c1ccccc1N1C(=O)CSC1=S	tim10-1 inh 49, TIM10 inh 48 | tim10-1 conf inactive | tim10 confirm 45
COc1cc(OC)cc(OC(=O)C2CCN(C(=O)c3ccc(Cl)cc3)CC2)c1	none (no result: Calb FLC, SKKanGAS inh)
Cc1cccc2sc(N(CCCN(C)C)C(=O)c3ccc(S(=O)(=O)N4CCc5ccccc5C4)cc3)nc12	tim10-1 inh 41, TIM10 inh 40 | tim10-1 conf inactive | tim10 confirm inactive
O=C(COc1ccccc1)NC(=S)N1CCc2ccccc21	tim10-1 inh 43, TIM10 inh 41 | tim10-1 conf inactive | tim10 confirm inactive
CCOc1ccc(N2CC(C(=O)Nc3nnc(Cc4ccccc4)s3)CC2=O)cc1 (stereo not given)	none
COc1ccccc1C/C(N)=N/OC(=O)COc1ccc(C)cc1C	tim10-1 inh 48, TIM10 inh 43 | tim10-1 conf 42 | tim10 confirm 35
Cc1ccccc1OCC(=O)N/N=C/c1ccc([N+](=O)[O-])o1	tim10-1 inh 45, TIM10 inh 42 | tim10-1 conf 35 | tim10 confirm inactive
COc1ccc(-c2cc3nc4n(c(=O)c3s2)CCCCC4)cc1	none
COC(=O)c1ccc(NC(=O)C2CCCN2C(=O)OCc2ccccc2)cc1 (stereo not given)	none
COc1cc(OC)nc(Oc2cccc(Cl)c2C)n1	none (no result: PfHsp90 set2)
CCC(C(=O)NCCCN1CC(C)CC(C)C1)n1nc(C)c2sc3ccccc3c2c1=O (stereo not given)	none
CCOc1ccc(N2C(=O)CC(N)C2=O)cc1 (stereo not given)	tim10-1 inh 73, TIM10 inh 72 (no result: SKKanGAS inh) | tim10-1 conf 69 | tim10 confirm 70
Cc1ccc(S(=O)(=O)N2CCC(C(=O)NC3CC(C)(C)NC(C)(C)C3)CC2)cc1	none
O=C(CSCc1nc2c(nnn2Cc2ccc(F)cc2)c(=O)[nH]1)Nc1cccc(C(F)(F)F)c1	none (no result: PfHsp90 set2)
O=C(NCC1CCCN1S(=O)(=O)c1cccs1)c1c(F)cccc1F (stereo not given)	none (no result: PfHsp90 set2)
CC1Cc2ccccc2N1C(=O)c1ccc2snnc2c1 (stereo not given)	none (no result: Calb FLC, SKKanGAS inh, PfHsp90 set2)
CN(C)S(=O)(=O)c1ccc2nc(NC(=O)c3cccs3)sc2c1	none
Cc1ccc(SCc2nc3ncccn3c2Br)cc1	none
CN(c1ccccc1)c1nccc(=O)[nH]1	none
COc1ccc(-c2cn3cc(C)ccc3n2)cc1OC	tim10-1 inh 50, TIM10 inh 67 | tim10-1 conf 43 | tim10 confirm 60
O=C(COC(=O)c1ccc(S(=O)(=O)N2CCCCC2)cc1)Nc1ccccc1Cl	none (no result: Calb FLC, SKKanGAS inh, PfHsp90 set2)
Cc1[nH]c(=O)c(C(=O)/C=C/c2ccccc2F)c2c1CCCC2	tim10-1 inh 47, TIM10 inh 44 | tim10-1 conf 52 | tim10 confirm 38
CN1/C(=C\C(=O)c2ccccc2Cl)c2ccccc2CC1(C)C	none
Cc1ccc(CNC(=O)C2CCC(=O)N(C3CCCC3)C2)c(F)c1F (stereo not given)	none
c1csc(-c2nc(NCC3CCCO3)c3ccccc3n2)c1 (stereo not given)	none
COc1ccccc1OC(=O)Cc1cccc2ccccc12	none
CCN1/C(=C/c2ccc3cc(C)ccc3[n+]2CC)Sc2ccccc21	PfHsp90 set2 92, tim10-1 inh 65, TIM10 inh 66 (no result: Calb FLC, SKKanGAS inh) | tim10-1 conf 45 | tim10 confirm 75
Fc1ccc2c(c1)C(c1ccc(N3CCOCC3)cc1)=NNC(c1cccs1)=N2	Calb FLC inconclusive, tim10-1 inh 42, TIM10 inh 55 (no result: PfHsp90 set2) | tim10-1 conf inactive | tim10 confirm 36
CCc1ccc(/C(C)=N/Nc2cc(Cl)nc(C)n2)cc1	none
COC(=O)c1c(NC(=O)C(=O)N2CCOCC2)sc2c1CCC2	none
CNc1ccc(/C=C2\CSc3ccccc3C2=O)cc1[N+](=O)[O-]	tim10-1 inh 45, TIM10 inh 46 (no result: PfHsp90 set2) | tim10-1 conf 40 | tim10 confirm inactive
CCOC(=O)/C(=C/Nc1ccc(F)c(F)c1)[N+](=O)[O-]	none
COc1ccccc1C1CC(c2ccc(NS(C)(=O)=O)cc2)=NN1C(=O)c1ccccc1 (stereo not given)	Calb FLC inconclusive
COc1ccc(C(=O)Nc2ccc(S(=O)(=O)N3CCCC3)cc2)cc1	tim10-1 inh 55, TIM10 inh 45 | tim10-1 conf inactive | tim10 confirm 33
Cc1ccc2c(c1)/C(=C/c1ccccc1)C(=O)N2	tim10-1 inh 55, TIM10 inh 49 | tim10-1 conf 39 | tim10 confirm 62
CCOc1ccc(CSCCNC(=S)Nc2ccccc2)cc1	tim10-1 inh 42, TIM10 inh 47 | tim10-1 conf inactive | tim10 confirm inactive
COc1ccc(NC(=O)/C(C#N)=C/c2c(C)nn(-c3ccc(F)cc3)c2Cl)cc1OC	tim10-1 inh 51, TIM10 inh 49 | tim10-1 conf 45 | tim10 confirm 42
Cc1ccc2c(c1)C1CN(C)CCC1N2C(=O)c1ccc(Cl)c(S(=O)(=O)N2CCOCC2)c1 (stereo not given)	none
CCOc1ccc(OCCCC(=O)ON=C(N)c2ccccc2Cl)cc1	none (no result: Calb FLC, SKKanGAS inh)
